Source: PubChem
Most compounds without a hit are left out; they make up all but 8.6% or so of the library.
Lassa entry – blocks Lassa virus binding or cell entry; Potency, µM (highest dose often 49.2 µM), actives largely listed as inhibitors; 4.1% of 18,000 active; Lassa virus pseudotyped entry inhibition, cell-based qHTS; AID 720533
Marburg entry – Marburg virus entry inhibition; Potency, µM (series often up to 49.2 µM), usual class: inhibitors; 6.5% of 18,000 active; Marburg virus pseudotype entry/binding inhibition, cell-based
Of the large screens only hits and unclear results are named; the others gave an inactive call; ! = a repeat was not active. Calls come from the whole dose curve; tested in HEK293 cells.

O=C1C=CC(=C(c2ccc(O)cc2)c2ccc(O)cc2)C=C1	Lassa entry 8.91µM, Marburg entry 12.6µM
O=C1/C(=C\c2ccccc2)C[C@@]2(O)[C@H]3Cc4ccc(O)c5c4[C@@]2(CCN3CC2CC2)[C@@H]1O5	Lassa entry 3.5µM, Marburg entry 11µM
CO[C@@H]1[C@@H](O[C@@H]2O[C@H](C)[C@@H](O[C@H]3C[C@@](C)(O)[C@@H](O)[C@H](C)O3)[C@H](N(C)C)[C@H]2O)[C@@H](CC=O)C[C@@H](C)[C@@H](O[C@@H]2CC[C@H](N(C)C)[C@@H](C)O2)/C=C/C=C/C[C@@H](C)OC(=O)C[C@H]1O	Marburg entry inconclusive
NS(=O)(=O)c1ccc(Nc2ncc(-c3ccccc3)o2)cc1	none
O[C@@H]1[C@@H]2c3cc4c(cc3CN3CCC(=C[C@@H]1O)[C@H]23)OCO4	Lassa entry inconclusive, Marburg entry 2.5µM
Cc1c2c(c(O)c3c(O)cccc13)C(=O)O[C@H]2C1C(N(C)C)C(O)=C(C(N)=O)C(=O)[C@H]1O (stereo partly drawn)	Marburg entry 8.91µM
CCN1C(=O)[C@@H]2[C@H]3[C@H](O)[C@H](O)CC(=NOC[C@H]4O[C@H](c5ccccc5)C=C[C@H]4Oc4ccc(OC)cc4)[C@@H]3CC[C@H]2C1=O	none
CC1=CC2CC(CCO)OP(=O)(OC1)O2 (stereo not drawn)	none
C[C@@H]1CC[C@H]2C(=O)O[C@@H](Cc3ccccc3)CN2[C@@H]1c1ccc(Br)cc1	none
COC(=O)[C@H]1CC=C[C@H]2CCN(Cc3ccc(Cl)c(Cl)c3)C(=O)[C@@H]12	none
Cc1ccccc1CN1[C@H](C)[C@@H](c2ccccc2)Oc2c(Cl)cccc2S1(=O)=O	none
O=S1(=O)c2ccc(Br)cc2-n2nncc2CN1Cc1ccc(C(F)(F)F)cc1	none
COc1ccccc1-c1nc(NCc2cnc(C)cn2)c2ccccc2n1	none
COc1ccccc1-c1cc(NCc2cccnc2)ncn1	none
CN1CCc2cc3c(cc2[C@@H]1O)OCO3	none
CCCCC/C=C\C/C=C\C/C=C\C/C=C\CCCC(=O)Nc1ccc(O)cc1	Lassa entry 31.6µM, Marburg entry inconclusive
CN(C)CCCN1c2ccccc2Sc2ccc(C(F)(F)F)cc21	Lassa entry inconclusive, Marburg entry 11µM
CC1(C)CC(=O)C2=C(C1)O[C@@]1(CCCCN3C(=O)c4ccccc4C3=O)Cc3cc(C#N)ccc3[C@H]2O1	Marburg entry inconclusive
COc1ccc(CC2NC[C@H](O)[C@H]2OC(C)=O)cc1 (stereo partly drawn)	Lassa entry 0.32µM, Marburg entry 0.32µM
Oc1cc2c(cc1O)[C@H]1c3ccccc3CN[C@H]1CC2	Lassa entry inconclusive, Marburg entry 25µM
C[C@@H]1COc2cc(F)ccc2S(=O)(=O)N1	none
C=C(CO[C@@H]1C=C[C@@H](c2ccccc2)O[C@@H]1CO)c1ccccc1	none
COc1cc(=O)n2c(c1C(=O)N(C)Cc1nonc1C)CCN(Cc1c(F)cccc1F)CC2	Lassa entry 11.2µM
COc1ccc([C@]23Cc4c(ccc5ccccc45)[C@H](O2)c2c(cc(-c4ccccc4)oc2=O)O3)cc1	none
CC(C)COC[C@H](CN(Cc1ccccc1)c1ccccc1)N1CCCC1	Marburg entry 6.31µM
COc1cc2c(cc1OC)[C@@H]1O[C@](CCCCN3C(=O)c4ccccc4C3=O)(C2)OC2=C1C(=O)OC1(CCCCC1)C2	none
CCn1c(-c2nonc2N)nc2cnc(Oc3cccc(NC(=O)c4ccc(N(C)C)cc4)c3)cc21	none
CC(=O)OC[C@H]1O[C@H](CCON=C(C)CCC(=O)OC[C@H]2O[C@H](C#Cc3ccccc3)C=C[C@H]2Oc2ccc(C)cc2)C=C[C@H]1OC(C)=O	none
COc1cccc(CN2CCCC(c3nc(-c4ccncc4)ncc3-c3ccccc3)C2)c1O (stereo not drawn)	Marburg entry 11.2µM
COc1ccc2c(c1)CCc1cnc(-n3ncc(C(=O)N4CCN(CCO)CC4)c3C3CC3)nc1-2	none
C[C@H]1CC[C@H]2C(=O)N(Cc3ccccc3)C[C@@H](O)CN2[C@H]1c1ccc(Br)cc1	none
COC[C@H]1O[C@@H]2O[C@@H]1[C@@H](C=Cc1ccccc1)C[C@H]2C	none
CC(=O)C1=CN(CCc2c[nH]c3ccccc23)C(=O)NC1c1ccccc1 (stereo not drawn)	none
Cc1cccc(CNc2ccnc(-c3ccccc3CN(C)C)n2)c1	Lassa entry inconclusive, Marburg entry 11µM
O=C(c1cccs1)N1C[C@H](n2cc(C3CC3)nn2)[C@H](O)C[C@@H]1c1ccccc1	none
CCOC(=O)Nc1ccc2c(c1)N(C(=O)CCN1CCOCC1)c1ccccc1S2	none
Oc1ccc(Cl)cc1CN1CCOc2c(O)cc(-c3nc4ccccc4s3)cc2C1	Lassa entry 1.6µM
COC(=O)C1=CO[C@@H](C)[C@H]2CN3CCc4c([nH]c5ccccc45)[C@@H]3C[C@H]12	Marburg entry inconclusive
O=C1[C@@H]2[C@H]3[C@H](O)[C@H](O)CC(=NOC[C@@H](O)COCc4ccco4)[C@@H]3CC[C@H]2C(=O)N1C1CCCCC1	none
CN(C)c1ccc(/C=C2/C(=O)Nc3ccccc32)cc1	Lassa entry inconclusive, Marburg entry 8.91µM
CCC(Oc1ccc(Cl)cc1)C(=O)OC1CC2CCC(C1)N2C (stereo not drawn)	Lassa entry inconclusive, Marburg entry 6.3µM
CC12C=C(C=Cc3ccccc3)C(C)(C1)C(c1ccccc1)CC2=O (stereo not drawn)	none
Cc1cc2c(c(=O)n1Cc1ccccc1)[C@H]1O[C@](c3ccsc3)(Cc3ccccc31)O2	none
Oc1cc2c(cc1O)[C@H]1c3ccc(O)c(O)c3OC[C@@]1(O)C2	Marburg entry inconclusive
CC[C@@]1(O)C(=O)OCc2c1cc1n(c2=O)Cc2cc3cc(O)ccc3nc2-1	Lassa entry 0.11µM, Marburg entry inconclusive
O=C1C(=O)c2ncccc2-c2cccnc21	Lassa entry 2.5µM, Marburg entry inconclusive
c1ccc2c(c1)CCCC2C1=NCCN1 (stereo not drawn)	none
COc1cc(NS(C)(=O)=O)ccc1Nc1c2ccccc2nc2ccccc12	Lassa entry 3.2µM, Marburg entry inconclusive
COc1cc(-c2ccc(-[n+]3nc(-c4ccccc4)nn3-c3ccc([N+](=O)[O-])cc3)c(OC)c2)ccc1-[n+]1nc(-c2ccccc2)nn1-c1ccc([N+](=O)[O-])cc1	Lassa entry 14µM, Marburg entry 14µM
CN(C)Cc1c[nH]c2ccccc12	none
Cc1nc2ccccn2c(=O)c1CCN1CCC(C(=O)c2ccc(F)cc2)CC1	Marburg entry inconclusive
N=c1ccn2c(n1)OC1C(O)C(CO)OC12 (stereo not drawn)	Lassa entry inconclusive, Marburg entry 0.708µM
CCC(N)C(O)c1ccc(O)c(O)c1 (stereo not drawn)	none
Fc1ccc(C(OCCN2CCN(C/C=C/c3ccccc3)CC2)c2ccc(F)cc2)cc1	Lassa entry 16µM, Marburg entry 8.9µM
O=C1CS(=O)(=O)N(Cc2ccccc2)[C@H]1Cc1ccccc1	none
CN(C)c1ccc2[nH]c(O)c(C=Nc3ccc(S(N)(=O)=O)cc3)c2c1	none (no result: Lassa entry)
CCCCCCC(=O)O[C@H]1CC[C@H]2[C@@H]3CC[C@H]4CC(=O)C=C(C)[C@]4(C)[C@H]3CC[C@]12C	Lassa entry inconclusive
CCOC(=O)CN1C(=O)[C@]2(OC[C@@H]3Cc4ccccc4[C@H]3C=C2C)c2ccccc21	none
